Source: PubChem
CYP2C9 inhib: blocks human cytochrome P450 2C9; P11712; CYP2C9 Supersomes, luciferin-H conversion, luminescence; inhibition, % at 5 µM; 96,000 compounds, 20% hits;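 active means blocking of liver enzyme CYP2C9 beyond about 50% at 5 µM, limit read from the data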
CYP2C9 act: increases human cytochrome P450 2C9 activity; activation factor at 5 µM; 96,000 compounds, 1.4% hits; P11712; recombinant CYP2C9, luciferin-H conversion, luminescence; stronger effect = higher value; factor 1 = untreated enzyme, 0 = blocked; AID 1024;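 active means activation factor of 2 or more for CYP2C9 at a 5 µM dose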;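 further: 0 = sulfaphenazole-blocked wells and 1 = vehicle-only wells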
CYP2C19 act: cytochrome P450 2C19 (human) activation; activation factor at 5 µM; 96,000 tested, under 10 active; recombinant CYP2C19, luciferin-H EGE luminescence; stronger effect = higher value; 0 = fully inhibited enzyme, 1 = untreated enzyme;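 active means activation factor of at least 2 at 5 µM in the primary screen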;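 further: 0 = wells with 2.5 mM tranylcypromine and 1 = vehicle-only wells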
PLAP activator: activates human placental alkaline phosphatase | P05187 | purified PLAP enzyme, luminescent substrate read-out; stronger effect = higher value | activation fold at 20 µM | 96,000 compounds, 1.2% hits | AID 696; in the data active means activation fold above about 2
Target sequence (P05187 whole entry, looked up): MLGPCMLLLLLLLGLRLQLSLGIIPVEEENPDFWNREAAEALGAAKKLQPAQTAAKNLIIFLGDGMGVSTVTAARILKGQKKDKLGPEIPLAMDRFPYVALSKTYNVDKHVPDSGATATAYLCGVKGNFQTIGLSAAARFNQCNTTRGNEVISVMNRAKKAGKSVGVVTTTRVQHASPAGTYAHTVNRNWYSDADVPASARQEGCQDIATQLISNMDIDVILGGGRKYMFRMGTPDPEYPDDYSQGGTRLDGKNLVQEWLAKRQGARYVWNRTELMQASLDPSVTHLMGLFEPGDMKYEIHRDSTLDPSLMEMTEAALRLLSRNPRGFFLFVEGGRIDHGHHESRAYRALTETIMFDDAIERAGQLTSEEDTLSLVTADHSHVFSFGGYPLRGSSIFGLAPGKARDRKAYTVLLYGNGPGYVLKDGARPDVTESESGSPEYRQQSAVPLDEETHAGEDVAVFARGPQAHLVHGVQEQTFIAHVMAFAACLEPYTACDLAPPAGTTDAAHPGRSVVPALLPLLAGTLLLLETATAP
CYP2C19 inhib: human CYP2C19 inhibition | P33261 | CYP2C19 Supersomes, luciferin-H EGE luminescence, 30 min | inhibition, % at 5 µM | 96,000 compounds, 21% hits | AID 778;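 active means CYP2C19 inhibition above a set limit at 5 µM in the primary screen, cut at about 50% in these data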;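 further: plate controls were negative control wells for no effect and 2.5 mM tranylcypromine positive control for full effect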
* marks the source's active call; other numbers are inactive results. This is a sample that favours compounds with a hit; in the whole collection about 31% have one here.

SMILES	CYP2C9 inhib	CYP2C9 act	CYP2C19 act	PLAP activator	CYP2C19 inhib
COc1cc(-c2nnc3sc(-c4ccco4)nn23)cc(OC)c1OC	64.7*	0.4	0.6	1.1	36.0
Oc1ccc2ccccc2c1C=Nc1cc(C(F)(F)F)ccc1N1CCCC1	30.5	0.7	1	1	-0.8
COc1ccc(Nc2c3c(c(C#N)c4nc5ccccc5n24)CCC3)cc1	2.2	1	0.9	1.1	12.4
COc1cc(/C=C2/N=C(C3CCCCC3)OC2=O)cc(OC)c1OC	62.2*	0.4	1	1.6	4.9
Cc1cc2ccccc2n1CCNC(=O)Cc1cccc2ccccc12	-4.5	1	0.8	1.1	21.1
COc1ccc(N2C(=O)CC(NCc3cccc(F)c3)C2=O)cc1 (stereo not given)	11.0	0.9	0.9	1.3	12.8
CN(C)S(=O)(=O)N(CC(=O)Nc1cccc(F)c1)c1ccccc1	56.6*	0.4	0.6	0.8	42.7
COc1ccc(NC(=O)CN2CCN(CC(=O)Nc3ccccc3Cl)CC2)cc1	49.2	0.5	0.2	1.4	85.0*
COc1cccc(N=C2SC(C(=O)Nc3ccc(F)cc3)CC(=O)N2C)c1 (stereo not given)	98.7*	0	0.2	1	83.2*
COc1ccc(-c2csc(C3=C(O)CN(Cc4ccc(Cl)cc4)C3=N)n2)cc1OC	89.4*	0.1	0.6	1.4	42.9
CCC(C)NC(=O)CNC(=O)Cn1c(C)cc2ccccc2c1=O (stereo not given)	-23.9	1.2	0.9	1.1	11.3
O=C(Nc1nccc(-c2cccs2)n1)c1ccccc1Cl	5.0	0.9	0.7	1	27.7
C=CCN1C(=O)C2(C(C#N)=C(N)Oc3n[nH]c(CCC)c32)c2ccccc21 (stereo not given)	-0.6	1	1	1	-1.7
Cn1cc(-c2nnc(-c3ccccc3)o2)c2ccccc21	-142.9	2.4*	1.1	1.1	-6.3
COc1ccc(OCCOC(=O)Nc2ccccc2)cc1	44.8	0.6	0.2	0.9	81.6*
COc1ccccc1-c1c(C)oc2cc(OC(=O)c3ccco3)ccc2c1=O	55.2*	0.4	0.4	1	63.7*
CCC(C)Oc1cccc(C(=O)Nc2ccccc2N2CCOCC2)c1 (stereo not given)	73.1*	0.3	0.3	1.2	67.9*
CCOc1ccc(CCNC(=O)C2CCCN(S(=O)(=O)c3c(C)n[nH]c3C)C2)cc1OCC (stereo not given)	39.6	0.6	0.7	1.5	28.8
Cn1c(=O)n(C)c2cc([N+](=O)[O-])c(N3CCN(S(=O)(=O)c4ccc(C(C)(C)C)cc4)CC3)cc21	62.2*	0.4	0.7	1.2	29.4
CCOC(=O)CCC(=O)Nc1ccccc1C(N)=O	2.8	1	1	0.9	-3.1
COc1ccc(S(=O)(=O)N(CC(=O)N2CCN(C)CC2)C2CCCCC2)cc1OC	-2.7	1	1	1.7	-2.9
COc1ccccc1NC(=O)Cn1nnc(-c2ccccc2NC(=O)c2cccs2)n1	25.8	0.7	1	1	-1.3
Cc1ccc(C)c(NC(=S)NNC(=O)c2csc3c2CCC(C)C3)c1 (stereo not given)	52.8*	0.5	0.1	1.4	85.8*
FCCCOc1ccc(-c2nccc(-c3ccc(Cl)cc3)n2)cc1	43.6	0.6	0.9	1.2	10.0
COC(=O)C1=CN(c2cccc(C)c2)C=C(C(=O)OC)C1c1cc(OC)c(O)c([N+](=O)[O-])c1	50.7*	0.5	0.7	1.2	32.3
SMILES	CYP2C9 inhib	CYP2C9 act	CYP2C19 act	PLAP activator	CYP2C19 inhib
CC(=O)Nc1nc(S(=O)(=O)c2ccc(C)cc2)c(Cl)s1	-4.2	1	0.4	1	55.2*
O=C(Nn1cnnc1)c1cc2cc(Br)ccc2oc1=O	37.5	0.6	0.5	1.2	54.4*
CC(=O)c1cccc(NC(=O)N2CCCc3ccccc32)c1	45.2	0.5	0.5	0.9	46.8
O=C(Nc1sc2c(c1C(=O)O)CCCCC2)c1ccco1	51.2*	0.5	0.6	1.1	39.5
Cc1ccc(-c2nc(CSCC(=O)N3CCN(c4ccccn4)CC3)c(C)o2)cc1	-60.2	1.6	0.7	1.5	29.1
O=C(CSc1nc2c(sc3ccccc32)c(=O)n1Cc1ccccc1)NCC1CCCO1 (stereo not given)	11.0	0.9	0.9	0.9	10.0
O=c1cc(O)nc(SCc2ccccc2)n1-c1ccc(F)cc1	1.3	1	0.9	1.2	9.9
